# ChEMBL document CHEMBL3433997, “St. Jude Leishmania screening dataset” (2016)
# Experiments:
# Format in all cases: functional
# [1] = biological target: Solute carrier family 2, facilitated glucose transporter member 1 (Homo sapiens) (UniProt P11166); assay: ST_JUDE_LEISH: Cytotoxicity at 2uM final concentration against transgenic Leishmania Mexicana promastigotes LmGLUT1 that are glucose transport deficient and complemented with the human glucose transporter GLUT1. Activity is measured by DNA content using SYBR green in vitro
# [2] = biological target: Hexose transporter 1 (Plasmodium falciparum) (UniProt O97467); assay: ST_JUDE_LEISH: Cytotoxicity at 2uM final concentration against transgenic Leishmania Mexicana promastigotes LmPfHT that are glucose transport deficient and complemented with the Plasmodium falciparum hexose transporter. Activity is measured by DNA content using SYBR green in vitro
# [3] = biological target: Glucose transporter (Leishmania mexicana) (UniProt O61059); assay: ST_JUDE_LEISH: Cytotoxicity at 2uM final concentration against transgenic Leishmania Mexicana promastigotes LmGT2 that are glucose transport deficient and complemented with the L. Mexicana glucose transporter 2. Activity is measured by DNA content using SYBR green in vitro
# Sequence of Solute carrier family 2, facilitated glucose transporter member 1 (Homo sapiens) (P11166 whole entry): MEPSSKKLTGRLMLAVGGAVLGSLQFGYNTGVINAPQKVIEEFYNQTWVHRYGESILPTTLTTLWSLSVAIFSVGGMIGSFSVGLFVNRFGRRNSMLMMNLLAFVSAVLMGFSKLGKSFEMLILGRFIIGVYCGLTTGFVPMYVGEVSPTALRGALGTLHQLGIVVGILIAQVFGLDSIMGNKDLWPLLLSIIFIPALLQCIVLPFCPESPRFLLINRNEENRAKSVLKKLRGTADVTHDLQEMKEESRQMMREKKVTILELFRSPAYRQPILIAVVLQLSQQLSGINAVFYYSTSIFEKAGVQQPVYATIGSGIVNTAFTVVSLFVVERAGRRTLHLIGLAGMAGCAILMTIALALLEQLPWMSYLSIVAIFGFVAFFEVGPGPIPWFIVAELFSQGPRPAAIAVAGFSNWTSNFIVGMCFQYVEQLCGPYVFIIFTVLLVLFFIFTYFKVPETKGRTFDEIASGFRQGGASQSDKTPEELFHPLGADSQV
Compound,inhibition [1] [%],inhibition [2] [%],inhibition [3] [%]
Cc1cc(Nc2ccc(Oc3ccc(Cl)cc3)cc2)nc(N)n1,3.89,5.01,2.92
CN(C)C(C)(C)CN(Cc1ccc(-c2ccc(C(F)(F)F)cc2)cc1)C(=O)Cn1c(CCc2cccc(F)c2F)nc(=O)c2ccccc21,1.52,0.48,0.79
COc1cc(Cc2cnc(N)nc2N)cc(OCCCCNS(=O)(=O)C(F)(F)F)c1OC,1.9,1.69,1.88
CC(=O)Nc1ccc(OCCCCN(Cc2ccccc2C(F)(F)F)c2ccc(C#N)c(C(F)(F)F)c2)c(Cl)c1,4.39,4.65,4.57
OC(CN1CCN(C2CCCCC2)CC1)Cn1c2ccccc2c2cc(Br)ccc21 (stereo not drawn),1.23,0.82,0.47
CCN(CC)CCOC(=O)c1ccc(NC(=O)c2cc(-c3ccc(C)cc3)nc3ccccc23)cc1,1.71,0.95,1.21
CCCc1cc(Cc2cnc(N)nc2N)cc(CCC)c1OCCCCC(=O)OCC,6.48,2.3,1.54
CCN1C(c2ccc(Cl)cc2)C(CNCc2ccccc2O)CC1(C)CO (stereo not drawn),8.9,7.62,4.57
N=C(N)NN=Cc1ccc2c(c1)Cc1ccccc1-2,8.82,8.08,6.46
CCCCCNc1nc2nc(N)nc(N)c2nc1-c1ccccc1,7.52,9.23,0.23
Cc1ccc(O)cc1Nc1ccnc2ccc(-c3csc(CNCCN4CCOCC4)n3)cc12,3.28,2.25,1.59
Cc1ccc(C(=O)Nc2ccc(F)c(F)c2F)cc1S(=O)(=O)N1CCCCC1,4.08,3.47,0.7
COc1ccc2nccc([C@@H](O)CN3CCC(NCc4ccc5c(c4)NC(=O)C(C)(C)O5)CC3)c2c1,7.93,8.24,3.18
Cc1cccc2nc(-c3cccc(-c4ccc(NC(=O)c5cccc(C(N)=O)c5)cc4)c3)[nH]c12,1.01,1.42,1.38
COc1ccc(C2CCN(C#N)C2)cc1OC1CCCC1 (stereo not drawn),17,17.2,11.1
Cc1cc(N2CCCCC2)nc2ccc(NC(=O)c3cccc([N+](=O)[O-])c3)cc12,4.97,4.4,6.58
CNCCNCc1ccc(-c2cccc(-c3nc4cc(F)ccc4[nH]3)c2)cc1,2.53,3.78,3.03
O=C(Nc1ccc(OC2CCN(Cc3ccsc3)C2)c(Cl)c1)c1cccs1 (stereo not drawn),2.98,3.61,2.52
COc1ccccc1CCN(C)CCN1CCC(NC(=O)c2ccc(-c3ccc(C(F)(F)F)cc3)cc2)CC1,1.81,1.97,1.05
CS(=O)(=O)CCNCc1cccc(-c2cc3nccc(Nc4ccc(Oc5ccccc5)cc4)c3cc2Cl)c1,-1.75,0.05,-0.97
CCCCN1CCN(CC(O)CNC(=O)Nc2ccc(Cl)cc2)CC1 (stereo not drawn),2.88,3.59,1.81
Cc1cc(=NN=Cc2ccccc2F)c2cccc(C)c2[nH]1,3.9,5.38,0.4
COc1ccccc1-c1csc(C(=O)NC2CCCCN(Cc3ccc(C(C)(C)C)cc3)C2)c1 (stereo not drawn),2.42,1.58,2.61
CCCC(CC)n1ccc2c3c(N)nc(N)nc3ccc21 (stereo not drawn),70.5,76.3,57.8
Cc1cc(N[C@@H](CC(C)C)C(=O)NCc2cccs2)nc(Nc2ccccc2)n1,5.66,3.95,2.84
COc1cc2c(cc1C=CC(=O)N1CCN(Cc3nc(O)c4c(C)c(C)sc4n3)CC1)OC(C)C2 (stereo not drawn),1.98,3.73,2.08

Compound,inhibition [1] [%],inhibition [2] [%],inhibition [3] [%]
N#Cc1cncc(-c2nc3c(N4CCC(Cc5ccccc5)CC4)cccc3n2CCNCc2ccccc2)c1,5.27,4.45,6.16
CCCCCCn1c(Sc2ccc(C#N)c([N+](=O)[O-])c2)nnc1-c1cccc(Cl)c1,3.22,9.17,0.88
OC[C@H]1CCCN1CC#Cc1cc2c(Nc3ccc(OCc4cccc(F)c4)c(Cl)c3)ncnc2s1,3.54,3.56,2.65
COc1cc(CNC[C@@H](O)[C@H](Cc2ccccc2)NC(=O)c2cc(C3CCCC3)cc(N3CCCS3(=O)=O)c2)cc(OC)c1,4.36,3.83,4.45
NC12CC3CC(CC(C3)C1)C2,5.47,5.42,4.45
O=C(/C=C/c1cc([N+](=O)[O-])ccc1Cl)N1CCC(CCN2CCC(c3c[nH]c4ccccc34)CC2)CC1,2.1,3.61,0.76
COc1ccc(-c2cncc3ccc(C(=O)NCc4ccncc4)nc23)cc1,6.53,4.27,2.69
Oc1ccc(Cl)cc1Nc1nc(C(F)(F)F)nc2ccccc12,1.75,1.98,2.23
O=S(=O)(Nc1cc2c(cc1O)CCN(C1CCC1)CC2)c1ccc(-c2ccc(F)cc2)cc1,5.67,8.27,3.1
Cc1ccc(/C=C/C(=O)N2CCC(CCN3CCC(c4c[nH]c5ccccc45)CC3)CC2)cc1C,1.87,1.19,6.17
O=C(Nc1ccccc1)N(Cc1cccc(-c2cccc(CNCc3ccc4c(c3)OCO4)c2)c1)C1CCN(Cc2ccccc2)CC1,0.53,1.69,2.79
CCC1N=C(N)N=C(N)N1OCc1cccc2ccccc12 (stereo not drawn),1.74,0.62,1.16
CCSc1nc2sc3c(c2c(=O)n1-c1ccccc1)CCN(C)C3,0.1,0.76,-0.96
Cc1ccc(Oc2c(-c3ccccc3CN3CCCC3CN(C)C)cnn(C)c2=O)cn1 (stereo not drawn),6.33,4.63,5.57
Cc1nc(-c2cccc(C(=O)Nc3cnc4ccccc4c3)c2)no1,5.51,3.53,3.52
Cc1cc(N[C@@H](Cc2ccccc2)C(=O)NCCOc2ccccc2)nc(NCCc2cccs2)n1,8.11,7.52,6.47
O=C(C=Cc1ccc(-c2nc3ccccc3[nH]2)cc1)NC1CCN(Cc2ccccc2)CC1,-1.19,1.99,5.3
CCC1N=C(N)N=C(N)N1OCCCOc1c(Cl)cc(Cl)cc1Cl (stereo not drawn),3.53,2.05,3.44
O=C(Nc1ccsc1)Nc1cccc(-c2cccc(-c3nc4cc(C(F)(F)F)ccc4[nH]3)c2)c1,-1.45,1.47,1.55
CN(C)CCCNc1ncnc2c1[nH]c1ccc(Cl)cc12,1.91,3.62,1.6
CCCNCc1ccc(-c2ccc(CN(CCOC)C(=O)/C=C/c3ccccc3C)cc2)nc1,9.67,6.69,6.86
CCCC(CNCc1ccccc1)CNc1cc(=O)c2ccccc2[nH]1 (stereo not drawn),-0.08,-3.44,-0.73
O=C(/C=C/c1ccc(Cl)c(Cl)c1)NCCCCCN1CCC(NC(=O)Nc2cccc(F)c2)CC1,2.32,1.97,2.29
Ic1cc(Nc2ncnc3ccsc23)ccc1OCc1ccccc1,0.8,0.85,0.81
CC1(C)N=C(NC(=O)c2ccc([N+](=O)[O-])cc2)N=C(N)N1OCc1ccc2ccccc2c1,3.85,4.18,-0.07
